The results in this text go back to PubChem BioAssay AID588689 (Southern Research Specialized Biocontainment Screening …, 2011).

Molecules are shown by their SMILES. Out of some 340,000 compounds screened, about 1,000 (0.29%) were called active. Cut-off read from the data, not from the text of the source: inconclusive = inhibition above about 29% without an active follow-up result; inactive = below that. The list is a sample of the results. Entries with a potency or affinity are not part of this list.

This experiment addresses Genome polyprotein (Dengue virus type 2 (strain 16681-PDK53)) (UniProt P29991). Description: Dengue-2 NS5 methyltransferase inhibitors, primary screen, biochemical, confirmation dose response (AID 588689). The settings on record: Dengue-2 NS5 methyltransferase capping enzyme assay, at 25 µM, stronger effect = higher value.
Setting [1] is: measured here: pilot screen replicate inhibition.

On to `CCCOc1ccc(NC(=O)CC2C(=O)N(CC)C(=S)N2Cc2cccs2)cc1` (stereo not given), for which the inhibition (usually the relative decrease from the control value, in per cent) was -2.45% (inactive).

Consider `C/C(=C\c1cccc(Cl)c1)C(=O)c1c(C)cc(C)[nH]c1=O`, for which the inhibition is 0.68% (inactive). On to `COc1ccc(S(=O)(=O)N2CCN(c3ccccc3)CC2)cc1`, for which the inhibition is -2.22% (inactive). With `Cc1cccc(N2CCN(c3nc(C)cc(C)c3C#N)CC2C)c1` (stereo not given), the inhibition was -4.66% (inactive). Same read-out and setting: the same measure for `O=C1/C(=C/c2cccs2)SC(=S)N1c1ccccc1`: -4.85% (inactive); for `CCOc1ccc(/C=C2/SC(=S)N(C(C(=O)O)c3ccccc3)C2=O)cc1OCC` (stereo not given): 22.1% (inactive); for `COc1ccc(OC)c(/C=C2\SC(=S)N(C(C(=O)O)c3ccccc3)C2=O)c1` (stereo not given): -26.1% (inactive). Turning to `CCOc1ccc(/C=C2\SC(=S)N(C(C(=O)O)c3ccccc3)C2=O)cc1OC` (stereo not given), the inhibition was 16.8% (inactive). The same measure, in the same setting: the result for `O=C(O)C(c1ccccc1)N1C(=O)/C(=C\c2ccc(-c3ccccc3Cl)o2)SC1=S` (stereo not given) reads 12.4% (inactive). On the same count and under the same terms, the same measure for `COc1cccc(/C=C2\SC(=S)N(c3cccnc3)C2=O)c1OC`: 6.89% (inactive); for `COc1ccc(/C=C2\SC(=S)N(C(C(=O)O)c3ccccc3)C2=O)c(OC)c1` (stereo not given): -11.9% (inactive). On the same count and under the same terms, the result for `COc1cccc(/C=C2\SC(=S)N(N3CCOCC3)C2=O)c1OC` reads -5.48% (inactive); that for `CC1(C(=O)N2CCN(c3ccc([N+](=O)[O-])cc3)CC2)CC1(Cl)Cl` (stereo not given), -2.36% (inactive); that for `CN(CC(=O)Nc1ccc(F)cc1)C(=O)CSc1nccn1C`, 7.2% (inactive).

As for `Cn1nc(C(=O)NCc2cccc(Cl)c2)c2c1-c1ccccc1S(=O)(=O)C2`, the inhibition was 5.32% (inactive).

In the case of `COc1cccc(C(=S)N2CCOCC2)c1OS(=O)(=O)c1ccc(Cl)cc1`, the inhibition was 1.61% (inactive). Still for that read-out and setting: the same measure for `CC(C)Cc1ccc(C(C)NC(=O)Cc2ccc(S(=O)(=O)N3CCOCC3)s2)cc1` (stereo not given): -1.45% (inactive); for `O=C(Nc1ccccc1[N+](=O)[O-])c1cccc(N2C(=O)CCC2=O)c1`: -7.81% (inactive); for `O=C(O)c1cnc(-c2ccccc2)nc1C(F)(F)F`: -8.19% (inactive).

In the case of `COC(=O)Nc1nc(-c2ccccc2)c(C(=O)c2ccccc2)s1`, the inhibition is -4.12% (inactive). The same measure, in the same setting: the same measure for `COc1cccc(-c2ccc3ncnc(NCc4cccc(C)c4)c3c2)c1`: -0.8% (inactive); for `COc1ccc(CNC(=O)/C=C/c2cc3c(cc2Br)OCO3)cc1`: -8.34% (inactive). On the same count and under the same terms, the result for `COc1cc(/C=C2\OC(=O)c3c(OC)cccc32)ccc1O` reads -20.1% (inactive).

Take `COc1cc(C(=O)O)c2c(c1C)OC(=O)c1c(C)cc(O)c(C=O)c1O2`: the inhibition is 0.72% (inactive). The same measure, in the same setting: the same measure for `O=C(O)C1C2CCC(O2)C1C(=O)Nc1ccc(Br)cc1F` (stereo not given): -6.36% (inactive); for `C=CCC[C@@H](Cc1ccc(F)cc1)C(=O)OC[C@@H](Cc1ccccc1)NC(=O)[C@@H](CC=C)CC(=O)N[C@@H](CO)Cc1ccccc1`: -4.81% (inactive); for `CC(C)CSC1=NSC2=NC(=O)/C(=C\c3cccs3)C(=N)N12`: 24.3% (inactive).

Consider `N=C1/C(=C/c2cccs2)C(=O)N=C2SN=C(SCc3ccccc3)N12`, for which the inhibition is -11.6% (inactive).

As to `CCCCCCCCCCNC(=O)CCn1[nH]c(=O)c2ccccc2c1=O`, the inhibition is -4.1% (inactive). `Cc1cccc(C)c1OCCn1nnc2ccccc21`: the inhibition was 1.31% (inactive). Besides, the inhibition under setting [1] is -3.03%. Consider `COc1cc(/C=C2/C(=O)N(c3ccc(C(=O)O)cc3)N=C2C)cc(OC)c1O`, for which the inhibition is -28.1% (inactive). Regarding `COc1cc(/C=C2/C(=O)N(c3cccc(Br)c3)N=C2C)cc(OC)c1O`, the inhibition is -25.2% (inactive). Consider `COc1ccc(/C=C2\N=C(C)N(c3ccc(C(=O)O)cc3)C2=O)cc1OC`, for which the inhibition is -13.8% (inactive). In the case of `COc1cc(/C=C2\C(=O)N(CCC#N)N=C2C)ccc1OCC(=O)Nc1ccccc1`, the inhibition is 27.7% (inactive). Same read-out and setting: the result for `Cc1ccccc1NC(=O)Cn1nnc(S(=O)(=O)c2ccc(C(C)(C)C)cc2)c1N` reads -3.62% (inactive). On the same count and under the same terms, the result for `NC(=O)N/N=C/c1ccc(-c2cccc(C(F)(F)F)c2)o1` reads -7.73% (inactive). With `Fc1cccc(/C=C2\CCCC3=C2NC(=S)NC3c2cccc(F)c2)c1` (stereo not given), the inhibition was 3.88% (inactive).

Consider `COC1=C(Nc2ccc(C)cc2)C(=O)c2ccccc2C1=O`, for which the inhibition is 1.28% (inactive). Take `Cc1ccc(SC2=C(Sc3ccc(C)cc3)C(=O)c3ccccc3C2=O)cc1`: the inhibition was 22.2% (inactive). For the compound `COc1ccc(CN2CC(C(=O)NCCN3CCOCC3)CC2=O)cc1` (stereo not given), the inhibition is 0.54% (inactive). Turning to `O=C(CN1C(=O)COc2ccc(Cl)cc21)N1CCc2ccccc21`, the inhibition was -2.43% (inactive). For `Cc1cc(C)n(-c2nc3ccccc3c(=O)n2OCC#N)n1`, the inhibition is -1.94% (inactive). In the case of `CC(=O)Oc1ccc(N(C(C)=O)S(=O)(=O)c2ccc(C)cc2)c2ccccc12`, the inhibition is -8.55% (inactive).

As to `CC(=O)Oc1ccc(N(C(C)=O)S(=O)(=O)c2ccccc2)c2ccccc12`, the inhibition was 6.04% (inactive). The same measure, in the same setting: the same measure for `O=C(NCCCn1ccnc1)c1ccc(Cl)s1`: -4.6% (inactive). On the same count and under the same terms, the same measure for `O=S(=O)(O)c1ccc(N=Nc2ccccc2)cc1`: -9.54% (inactive).

As to `O=S(=O)(Nc1ccc(N=Nc2ccc(O)c3ccccc23)cc1)c1ccccc1`, the inhibition was 6.54% (inactive). As to `O=C(C[n+]1ccc(C(=O)c2ccccc2)cc1)Nc1ccccc1OC(F)F`, the inhibition is -15.9% (inactive). Still for that read-out and setting: the result for `O=P(C(=S)Nc1ccccc1Cl)(c1ccccc1)c1ccccc1` reads -1.15% (inactive). Take `Cc1ccc(NC(=O)c2ccccc2NS(=O)(=O)c2ccc(Cl)s2)cc1`: the inhibition is -0.66% (inactive).

As for `O=C(Nc1ccccc1)c1ccccc1NS(=O)(=O)c1ccc(Cl)s1`, the inhibition was 10.3% (inactive). Consider `COC(=O)[C@]1(C)N[C@H](CN(C)S(=O)(=O)c2ccc(OC)cc2)[C@@H]2C(=O)N(C)C(=O)[C@@H]21`, for which the inhibition is -4.63% (inactive). Also, the inhibition under setting [1] was -0.915%. Take `Cc1ccc(S(=O)(=O)N2CCOCC2)cc1C(=O)NC1CCCC(C)C1C` (stereo not given): the inhibition is 1.47% (inactive). With `CCCC1=C([O-])C2N=CC=CC2=[N+](c2ccccn2)C1=O` (stereo not given), the inhibition was -1.93% (inactive). Same read-out and setting: the same measure for `COC(=O)C1OC2(OC1C(=O)OC)c1ccccc1-c1ccccc12` (stereo not given): -6.04% (inactive); for `O=C1c2ccccc2C(O)N1c1ccc(Cl)cc1` (stereo not given): -2.08% (inactive). `CC(C)(Oc1ccc(Cl)cc1)C(=O)NC1CCSC1=O` (stereo not given): the inhibition is -4.81% (inactive).

Regarding `CCOC(=O)N1CCC(NC(=S)Nc2ccc3nc(N4CCN(CC)CC4)cc(C)c3c2)CC1`, the inhibition was -6.96% (inactive). With `COc1ccc(-c2cc(C(=O)NCCN3CCOCC3)c3ccccc3n2)c(OC)c1`, the inhibition was -2.05% (inactive).

As to `Cc1cccc(N(CC(=O)O)CC(=O)O)c1`, the inhibition is 0.96% (inactive).

For the compound `CSC(=CC(=O)c1ccccc1)SC`, the inhibition was -2.05% (inactive).

Regarding `COc1cccc(C(=O)C(C#N)=C(SC)SC)c1`, the inhibition was 12.4% (inactive).

In the case of `Cc1c(C(=O)Nc2cccc([N+](=O)[O-])c2)sc2ncn(CC(=O)N3CCOCC3)c(=O)c12`, the inhibition is -4.39% (inactive). In the case of `Cc1nc2ccc(Br)cc2c(-c2ccccc2)c1C(=O)O`, the inhibition is 1.96% (inactive). Same read-out and setting: the result for `Cc1cccc(Nc2nnc(SCC(=O)NC3CCCc4ccccc43)s2)c1C` (stereo not given) reads -1.45% (inactive); that for `CSc1ccc(-c2sc(Nc3ccccc3)n[n+]2-c2ccccc2)cc1`, -11.6% (inactive). On the same count and under the same terms, the result for `CC(=O)Nc1ccc(-c2sc(Nc3cccc4ccccc34)n[n+]2-c2ccccc2)cc1` reads -7.03% (inactive); that for `CCOC(=O)c1cnc2c(C)c(Cl)ccc2c1N1CCN(CC)CC1`, -10.3% (inactive); that for `Cc1[nH]c2ccccc2c1-c1nc2ccccc2[nH]c1=O`, -8.14% (inactive). On to `Cc1[nH]c2ccccc2c1-c1nc2ccccc2[nH]1`, for which the inhibition was -3.22% (inactive).

For `COc1ccc(S(=O)(=O)NC2CCCC2)cc1C(N)=O`, the inhibition was -1.94% (inactive). Consider `[O-][n+]1c2ccccc2[n+]([O-])c2cc(O)ccc21`, for which the inhibition was 37.8% (inactive). The same measure, in the same setting: the result for `O=c1cc(O)c2ccc(O)cc2o1` reads 0% (inactive).

Take `COc1ccc(C(=O)OCCNC(=O)c2ccncc2)cc1OC`: the inhibition was -5.77% (inactive). On the same count and under the same terms, the same measure for `CCOC(=O)c1ccccc1NC(=O)c1n[nH]c(=O)c2ccccc12`: 0% (inactive); for `COc1cccc(N2CCN(C(=O)c3c(C)nn(-c4ccccc4)c3C)CC2)c1`: -1.48% (inactive). On the same count and under the same terms, the result for `COc1ccc(C(=O)NC2CCCc3c2cnn3-c2ccc(C)c(C)c2)c(OC)c1OC` (stereo not given) reads -2.67% (inactive). Same read-out and setting: the same measure for `O=C1CC(Sc2ncccc2C(=O)O)C(=O)N1` (stereo not given): 6.1% (inactive).

For `CC1=NN(c2ccccc2)C(=O)C1C(=S)SC1CC(=O)NC1=O` (stereo not given), the inhibition was 26.3% (inactive). As for `O=C(COC(=O)c1ccc(Br)o1)NC1CCCc2ccccc21` (stereo not given), the inhibition was -3.71% (inactive). Still for that read-out and setting: the result for `CC(C)NS(=O)(=O)c1ccc(OCC(=O)NCc2ccco2)cc1` reads -2.21% (inactive); that for `Cc1ccc2nc(C)c(C(=O)N/N=C/c3ccccc3[N+](=O)[O-])cc2c1`, -1.3% (inactive). On the same count and under the same terms, the same measure for `O=[N+]([O-])c1cnc2ccccc2c1`: 3.89% (inactive); for `O=c1c2c([N+](=O)[O-])cc([N+](=O)[O-])cc2nc2ccccn12`: 0% (inactive). Regarding `Cc1nc2ccc([N+](=O)[O-])cc2nc1C`, the inhibition is -4.51% (inactive). Take `COc1cc(Cl)cc(NC(=O)CCN2CCN(C)CC2)c1`: the inhibition is -1.61% (inactive). As for `O=C(NCCc1cccnc1)C1CCC(=O)N(CCc2cccc(F)c2)C1` (stereo not given), the inhibition is -9.31% (inactive). On the same count and under the same terms, the result for `Cc1ccccc1C(=O)Nc1c2c(nn1C(C)(C)C)CS(=O)(=O)C2` reads -5.2% (inactive). Turning to `C=C1C(=O)O[C@H]2C[C@H]1[C@@H](OC(C)=O)C/C(C)=C/CC/C(C)=C\CC[C@]2(C)O`, the inhibition was -22.5% (inactive). Further, the inhibition under setting [1] is -2.46%. As to `CC(=O)C12CCCCC1CC1C3CC(C)C4(O)CC(=O)CCC4(C)C3CCC12C` (stereo not given), the inhibition was -1.3% (inactive). Still for that read-out and setting: the result for `O=C(c1ccccc1NS(=O)(=O)c1ccccc1[N+](=O)[O-])N1CCOCC1` reads -3.61% (inactive); that for `O=C(c1ccccc1NS(=O)(=O)c1ccccc1[N+](=O)[O-])N1CCCC1`, 5.25% (inactive).
